From PubChem
In the library only some 3% were active in any assay of this set; here they are far more common.
HIF-2a inh: blocks HIF-2a reporter activity | AID 624352 | inhibition, % at 18.8 µM | actives 0.72% (n = 360,000) | 786-0 RCC cells HIF-2a reporter, luciferase luminescence, overnight;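 active = inhibition of the luminescence signal of 40% or more relative to plate controls, in a single-dose primary screen at 18.75 µM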
TRPM1 prom inh: reduces MITF-dependent TRPM1 promoter luciferase signal | SK-MEL-5 TRPM1 promoter luciferase, 24 h | inhibition, % at 12.5 µM | actives 0.83% (n = 330,000) | AID 488899;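 active = mean inhibition across replicates of 60% or more, whatever share of single replicates reaches that level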
KKLEB tox: reduces viability of KKLEB cystic fibrosis airway cells | KKLEB CF airway cells viability, ATPlite luminescence, overnight; active compounds read low; cells stimulated with P. aeruginosa culture filtrate | activity change (cytotoxicity), % at 5 µM | actives 0.36% (n = 360,000);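 active = corrected activity change at or below -50% at 5 µM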
EBV LMP1 NFkB: Epstein-Barr LMP1 NF-kappaB reporter inhibition; inhibition, % at 12.5 µM; actives 0.69% (n = 350,000); AID 504558; LMP1-induced NF-kappaB luciferase reporter cells, luminescence; in the data active = inhibition above about 41%
CF NFkB block: inhibitors of cystic fibrosis induced NF-kB. inhibition, % at 5 µM. AID 588850. actives 0.86% (n = 360,000). KKLEB NF-kB-GFP reporter, PAF-induced, GFP fluorescence overnight;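 active = at least 50% inhibition at 5 µM, scaled per plate between neutral and stimulator controls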;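 also: PAF is a Pseudomonas aeruginosa culture filtrate used as stimulus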
Peg3 prom inh: Peg3 promoter activity inhibition. HeLa PEG-Prom luciferase reporter, luminescence, overnight. inhibition, % at 20 µM. actives 1.7% (n = 360,000). AID 588405;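 active = inhibition of at least 50% at 20 µM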
Of the large screens only hits and unclear results are named; the others gave an inactive call; ! = a repeat was not active.

COc1cccc(OC)c1C1=CC(=O)C[C@H](c2ccc3c(c2)OCO3)C1	none
COC(=O)c1ccc2nc(-c3ccc(S(C)(=O)=O)cc3)cn2c1	none
O=C(Nc1ccc(N2CCCCC2)cc1)c1ccc([N+](=O)[O-])o1	CF NFkB block 96.1, Peg3 prom inh 106.1
NC(Cc1ccc(C(F)(F)F)cc1)c1csc(Nc2ccc(C(=O)NCc3ccco3)cn2)n1 (stereo not drawn)	Peg3 prom inh 86 (no result: TRPM1 prom inh, EBV LMP1 NFkB)
CCN1/C(=C/C=C/c2sc3ccccc3[n+]2CC)Sc2ccccc21	TRPM1 prom inh 98.9, EBV LMP1 NFkB 50.2, Peg3 prom inh 77.6
c1ccn2cc(-c3ccc4c(c3)OCCO4)nc2c1	EBV LMP1 NFkB 57
CCc1nc2c(OCc3ccccc3)cccn2c1N(C)C(=O)c1ccc2c(c1)OCO2	none (no result: TRPM1 prom inh, EBV LMP1 NFkB)
CC(Oc1ccccc1)C(=O)Nc1nc(-c2ccncc2)cs1 (stereo not drawn)	none
CCOc1cc(/C=N\NC(=O)Cc2ccccc2)ccc1OCC(=O)Nc1ccc(C)c(C)c1	TRPM1 prom inh 64.0
CC(C)C[C@@H](CNCC(=O)[C@H](CC(C)C)NC(=O)c1[nH]cnc1C(=O)N[C@H](CN)CC(C)C)NC(=O)c1nc[nH]c1C(=O)N[C@@H](Cc1ccccc1)C(=O)O	none
CC(=O)Nc1c(C(=O)N2CCCCCC2)cnn1-c1ccccc1	EBV LMP1 NFkB 79.5
Oc1ccc(N=Nc2ccccc2C(F)(F)F)c2cccnc12	TRPM1 prom inh 73, EBV LMP1 NFkB 72
COc1cc(OC)c2c(-c3ccccc3)cc(=O)oc2c1C(CCN1CCCC(C)C1)c1ccc2c(c1)OCO2 (stereo not drawn)	none
COc1cc(NC(=O)CN2C(=O)NC(C)(c3ccccc3)C2=O)c(C)cc1[N+](=O)[O-] (stereo not drawn)	none
CCCn1c(/C=N/Nc2nc3ccccc3[nH]2)nc2ccccc21	EBV LMP1 NFkB 47
Cc1cccc(-n2c(O)c(C=Nc3c(C)n(C)n(-c4ccccc4)c3=O)c3ccccc3c2=O)n1	EBV LMP1 NFkB 58!
Cc1ccc2nc(-c3ccccn3)[nH]c2c1	EBV LMP1 NFkB 40.7
CCOc1ccc(C(=O)c2cc([N+](=O)[O-])ccc2N2CCOCC2)cc1	CF NFkB block 55.2
NC(=O)c1cccc(-c2cnc(N)c(C(=O)c3cccnc3)n2)c1	TRPM1 prom inh 61, CF NFkB block 52, Peg3 prom inh 62
C#CCNC(=O)C[C@@H]1C[C@@]2(C(=O)OC)CC(C)(C)CC=C2N(CCCCCCCC)C1=O	none (no result: TRPM1 prom inh, KKLEB tox, EBV LMP1 NFkB, CF NFkB block, Peg3 prom inh)
NC(Cc1ccccc1)c1csc(Nc2ccc(C(=O)c3ccccc3)cc2)n1 (stereo not drawn)	Peg3 prom inh 66.3 (no result: TRPM1 prom inh, EBV LMP1 NFkB)
Cc1ccc(OCCC(=O)OCC(=O)c2c(N)n(CC(C)C)c(=O)n(C)c2=O)cc1	EBV LMP1 NFkB 72
CCC(=O)N1CCC1(C)C(=O)Nc1ccc(C)c(C)c1 (stereo not drawn)	none (no result: TRPM1 prom inh, EBV LMP1 NFkB)
CCCC(NCC(O)COc1ccc(-c2ccccc2)cc1)c1ccccc1 (stereo not drawn)	Peg3 prom inh 78.8
Cc1c(CCC(=O)NCC(=O)NCC(=O)O)c(=O)oc2cc3oc4c(c3cc12)CCCC4	none
CC[C@@H](C(=O)[C@@H](C)[C@@H](O)[C@H](C)CCc1ccc(C)c(O)c1C(=O)O)[C@H]1O[C@](CC)([C@H]2CC[C@](O)(CC)[C@H](C)O2)C[C@@H]1C	KKLEB tox -50.9, CF NFkB block 76.3, Peg3 prom inh 94.0
Cc1ccc2[nH]c3c(=O)n(CC(=O)Nc4ccccc4N4CCN(C)CC4)ncc3c2c1	Peg3 prom inh 53
COC(=O)c1cccc(CC2(C)C(=O)Nc3cc(-c4ccccc4Cl)ccc32)c1 (stereo not drawn)	none (no result: TRPM1 prom inh, EBV LMP1 NFkB)
CCCCN(C)c1c(C)nc2ccc(C(=O)Nc3ccc(OC)c(OC)c3)cn12	none (no result: TRPM1 prom inh, EBV LMP1 NFkB)
CCCOc1ccc(N)cc1N	EBV LMP1 NFkB 54
CC(C)N1CCc2c(sc(NC(=O)c3ccc(C(=O)c4ccccc4)cc3)c2C(N)=O)C1	Peg3 prom inh 59
O=C(NOCc1ccccc1)c1ccc(Cl)cc1Cl	EBV LMP1 NFkB 46
COc1c(C)cc(C(O)c2ncc(-c3ccc(C(F)(F)F)cc3)[nH]2)cc1C (stereo not drawn)	none (no result: TRPM1 prom inh, EBV LMP1 NFkB)
CC1(C(=O)Nc2cccc(Oc3ccccc3)c2)Cc2c(-c3ccc4c(c3)OCO4)ccnc2O1 (stereo not drawn)	none (no result: TRPM1 prom inh, EBV LMP1 NFkB)
COc1ccc(-c2nc3ccccn3c2NCc2ccc3c(c2)OCO3)cc1	none
Cn1c2c(c(=O)[nH]c1=O)C(c1cccc(O)c1)C1=C(N2)c2ccccc2C1=O (stereo not drawn)	EBV LMP1 NFkB 46.6
COc1ccccc1CNc1nc(Nc2ccc(C)cc2C)c2sccc2n1	none (no result: TRPM1 prom inh, EBV LMP1 NFkB)
CSc1ccc2c(c1)C(N1CCN(C)CC1)Cc1ccc(F)cc1S2 (stereo not drawn)	Peg3 prom inh 115 (no result: TRPM1 prom inh, EBV LMP1 NFkB)
CN1CCN(C(c2ccc(F)cc2)c2ccc3cccnc3c2O)CC1 (stereo not drawn)	none
